Most compounds without a hit are left out; they make up all but 3.5% or so of the library.
GPR151 ag: activators of human GPR151, primary screen, cell-based, PathHunter beta-arrestin, luminescence; G-protein coupled receptor 151 (Homo sapiens), Q8TDV0; PathHunter beta-arrestin GPR151 cells; activation, % at 11.2 µM; 650,000 tested, 1% active; AID 1508602, 2020; in the data active = activation above about 4.9%
Target sequence (Q8TDV0 whole entry, looked up): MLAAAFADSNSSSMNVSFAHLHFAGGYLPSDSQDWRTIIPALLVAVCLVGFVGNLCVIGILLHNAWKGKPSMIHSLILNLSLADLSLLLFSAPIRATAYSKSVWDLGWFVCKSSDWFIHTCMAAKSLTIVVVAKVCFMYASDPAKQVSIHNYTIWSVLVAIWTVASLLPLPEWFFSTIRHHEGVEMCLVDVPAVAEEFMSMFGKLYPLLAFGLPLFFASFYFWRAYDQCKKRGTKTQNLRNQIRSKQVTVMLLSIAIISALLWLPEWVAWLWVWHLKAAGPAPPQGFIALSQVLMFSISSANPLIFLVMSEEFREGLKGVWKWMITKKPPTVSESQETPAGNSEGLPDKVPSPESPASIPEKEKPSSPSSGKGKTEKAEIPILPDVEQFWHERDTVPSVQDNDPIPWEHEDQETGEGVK
FBW7 act: FBW7 E3 ligase activators, primary screen, biochemical, AlphaScreen, human; F-box/WD repeat-containing protein 7 (Homo sapiens), Q969H0; AlphaScreen FBW7–phospho-cyclin E peptide binding, activator screen; normalized activity (activation), % at 26.1 µM; 650,000 tested, 0.13% active; AID 1259310, 2017; in the data active = normalized activity above about 1.9%;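 also: purified mutant Fbw7 with reduced substrate affinity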
TEAD-YAP inh: TEAD-YAP interaction inhibition, primary screen, TEAD-YAP interaction inhibitor project, luminescence, HEK-TIYL cells; 640,000 tested, 1.4% active; AID 1259422, 2018; TEAD-Gal4/YAP UAS-luciferase luminescence; inhibition, % at 9.12 µM; in the data active = inhibition above about 32%
MITF primary: MITF inhibitors, primary screen, biochemical, AlphaScreen, human | Microphthalmia-associated transcription factor (Homo sapiens), O75030 | 650,000 tested, 0.91% active | AlphaScreen MITF homodimerization, bead proximity signal | inhibition, % at 2.6 µM; in the data active = inhibition above about 50%
MITF confirm: MITF inhibitors, retest of hits, confirmation, biochemical, AlphaScreen, triplicate | shares compounds with MITF primary | AlphaScreen MITF homodimerization, biotin/His-MITF beads | inhibition, % at 2.6 µM | 4,700 tested, 16% active;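 active = inhibition above a cutoff derived from the DMSO control wells, cut at about 28% in these data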;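 also: inhibitors lower the bead chemiluminescence by keeping MITF from dimerizing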
AS interf DR: AlphaScreen optical interference compounds, dose response, counter-screen, biochemical, HTS | shares compounds with MITF primary | IC50, µM | AlphaScreen optical interference counterscreen, cell-free | 480 tested, 6% active; call rule not given here
AS interf ctr: AlphaScreen optical interference compounds, counter-screen for MITF inhibitor project, biochemical, triplicate | shares compounds with MITF primary | LysRS AlphaScreen counterscreen, signal interference | inhibition, % at 2.6 µM | 4,700 tested, 7.6% active;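 active = inhibition above a cutoff derived from the DMSO control wells, cut at about 30% in these data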
Each line names hits and unclear results; the compound was inactive in the other large screens (follow-up assays come after a bar, where shown); ! = repeats disagree.

CC1CN(CCOc2ccc3ccccc3c2)CC(C)O1 (centres undefined)	none
c1ccc(Oc2cccc(OCCN3CCNCC3)c2)cc1	MITF primary 70.8 | MITF confirm inactive | AS interf ctr inactive
Cc1ccc(NC(=S)NCc2ccco2)cc1	none
O=C(O)CNCc1nc2ccccc2[nH]1	MITF primary 81 | MITF confirm 76 | AS interf ctr 100
O=C(CNCC1CCCCC1)Nc1ccccc1N1CCOCC1	MITF primary 66.0 | MITF confirm inactive | AS interf ctr inactive
C=CCNCC(O)COc1cc(Cl)ccc1Cl (centres undefined)	MITF primary 53.3 | MITF confirm inactive | AS interf ctr inactive
CN(C)c1ccc(C(=O)n2nnc3ccccc32)cc1	MITF primary 61 | MITF confirm inactive | AS interf ctr inactive
Cc1cc(C)c(C)c(OCCOCCNC(C)(C)C)c1	MITF primary 63.5 | MITF confirm inactive | AS interf ctr inactive
O=C1OC(c2ccccc2)=N/C1=C/c1cc2ccccc2nc1N1CCOCC1	MITF primary 56 | MITF confirm inactive | AS interf ctr inactive
COc1cc(NC(=O)OC2C(=O)c3cc(Br)ccc3O[C@H]2c2ccc3c(c2)OCO3)cc(OC)c1OC (some centres undefined)	none (no result: TEAD-YAP inh)
CCN1CCN(CCOCCOc2ccccc2-c2ccccc2)CC1	MITF primary 63.8 | MITF confirm inactive | AS interf ctr inactive
CC1CCC(N2CCN(Cc3cccnc3)CC2)CC1 (centres undefined)	MITF primary 83.9 | MITF confirm inactive | AS interf ctr inactive
COc1ccc(-n2nc3c(c2NC(=O)c2ccccc2Br)CS(=O)C3)cc1 (centres undefined)	none
C=C/C=C(\C(C)=C(C)C)N(C(C)=O)C1=NCCCS1	MITF primary 64.7 | MITF confirm inactive | AS interf ctr inactive
O=S(=O)(c1ccc(Cl)cc1)N1CCN(Cc2cccc(Br)c2)CC1	MITF primary 51 | MITF confirm inactive | AS interf ctr inactive
O=C(Cc1ccccc1)Nc1ccc(Nc2ccc(-n3cccn3)nn2)cc1	MITF primary 60 | MITF confirm inactive | AS interf ctr inactive
Cc1ccc(Cn2nnc3c(=O)n(CC(=O)Nc4ccccc4C)cnc32)cc1	none
NC(=O)C1CC(=O)N(Cc2ccccc2Cl)C1 (centres undefined)	none
COc1ccc(CNC(=O)CN(C)Cc2ccc(C(C)(C)C)cc2)cc1	MITF primary 74 | MITF confirm inactive | AS interf ctr inactive
CCOc1cc(CN2CCN(Cc3ccc(SC)cc3)CC2)ccc1OC	MITF primary 53.7 | MITF confirm inactive | AS interf ctr inactive
CC(=O)Nc1cccc(N2C(=O)c3ccc(Br)cc3C2=O)c1	none
COc1ccc(C=Nc2cccc(C)c2)c(OC)c1	none
Cc1cc(C)nc(NS(=O)(=O)c2ccc(NC(=O)c3ccc(Br)cc3F)cc2)n1	none
c1cc2c(cc1CNCC1CCCCC1)OCO2	MITF primary 58.2 | MITF confirm inactive | AS interf ctr inactive
Cc1ccc(C2=CC(c3ccccc3OC(F)F)n3nnnc3N2)cc1 (centres undefined)	none
C=CCc1cc(Cl)ccc1OCCCN1CCN(CC)CC1	MITF primary 80.6 | MITF confirm inactive | AS interf ctr inactive
CCN1CCN(CCCCOc2ccc(C)cc2I)CC1	MITF primary 53 | MITF confirm inactive | AS interf ctr inactive
COc1ccc(CNC(=O)C(C)(C)Oc2ccc(Cl)cc2)cc1	none
COC(=O)C1(Cc2ccccc2)NC(c2ccc(O)cc2)C2C(=O)N(C)C(=O)C21 (centres undefined)	none
